Several values for one entry are separate records, joined by “and”; a condition that tells them apart may be missing. Identical values can stand only once. Records with an inconclusive call do not appear. More than one record can exist for a structure, and the calls need not agree. Activity calls are given as the source filed them. How the source made its calls, unless noted: active means hit-call score of the fitted dose curve at least 0.9, where 1 is the maximum; inactive means score below 0.9.

Read-out in one assay: CD69, CD69 (gene 969)
The assay can be described thus: BSK_LPS_CD69: BioMAP Diversity Plus: LPS Assay for CD69 Biomarker Activity (AID 2284303). The conditions noted are these: primary human HUVEC with PBMC. In outline: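 CD69 surface levels were read by ELISA after 24 h chemical treatment of an LPS-stimulated HUVEC plus PBMC co-culture; positive-direction fit against DMSO vehicle.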
As for `O=C(O)C(F)(F)OC(F)(F)C(F)(F)OC(F)(F)C(F)(F)C(F)(F)C(F)(F)F`, the AC50 – broadly, the concentration at which the activity in the assay is half-maximal – is 36 µM (active) and 32.4 µM (active).

For the compound `C=C(F)C(=O)OC(C(F)(F)F)C(F)(F)F`, the result was inactive.

In the case of `OCC(F)(OC(F)(F)C(F)(OC(F)(F)C(F)(F)C(F)(F)F)C(F)(F)F)C(F)(F)F` (stereo not given), the half-maximal activity concentration (AC50) is 4.81 µM (active) and the outcome was inactive.

Regarding `CCn1cc(C(=O)O)c(=O)c2ccc(C)nc21`, the result was inactive.

As to `CC(=O)c1ccc(C)cc1`, the result was inactive.

Regarding `CC(C)CCCC(C)(C)O`, the outcome was inactive.

In the case of `C=C(C)C(=O)OCCC(F)(F)C(F)(F)C(F)(F)C(F)(F)C(F)(F)C(F)(F)C(F)(F)C(F)(F)F`, the outcome was inactive.

For `CC(C)(CO)CO`, the result was inactive.

As for `O=C(O)C(F)(F)C(F)(F)C(F)(F)C(F)(F)C(F)(F)C(F)(F)C(F)(F)C(F)F`, the outcome was inactive.

With `CCCO[Si](OCCC)(OCCC)OCCC`, the outcome was inactive.

Take `c1ccc(OCCOc2ccccc2)cc1`: the outcome was inactive.

For the compound `CCCCN(CCO)CCO`, the outcome was inactive.

With `O=S(=O)(O)C(F)(F)C(F)(F)OC(F)(F)C(F)(F)F`, the outcome was inactive.

System in another assay: not listed separately
The assay can be described thus: IUF_NPC4_neurite_area_120hr: Leibniz Research Institute for Environmental Medicine (IUF) 120-hour Neuronal Morphology Assay for Neurite Area (NPC4) (AID 2284305; active means hit-call score of the fitted dose curve at least 0.9, where 1 is the maximum).
Settings: not given
In short, it runs like this:
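hNPC spheres on PDL/laminin, N2 medium, 37C/5% CO2; dosed day 0, half-medium refresh day 3; fixed 120 h; TUBB3/Hoechst ICC, high-content imaging; neurite area = mean pixels per neuron (nuclei excluded); DMSO baseline, max 0.1%.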
As for `CCCCC(CC)COC(=O)COc1ccc(Cl)cc1C` (stereo not given), the compound was called inactive.

Consider `N[C@@H](CCC(=O)O)C(=O)O`, for which the outcome was inactive.

Consider `CC(C)Cc1ccc(C(C)C(=O)O)cc1` (stereo not given), for which the outcome was inactive.

For `c1ccc2scnc2c1`, the outcome was inactive.

System in the next assay: not listed separately
The assay can be described thus: IUF_NPC2-5_cytotoxicity_72hr: Cytotoxicity Assessment at 72 hours in the Leibniz Research Institute for Environmental Medicine (IUF) Neural Progenitor Cell Migration and Differentiation Assay for Cytotoxicity (NPC2-5) (AID 2284306; active means hit-call score of the fitted dose curve at least 0.9, where 1 is the maximum;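 further: LDH release into supernatant measured by resorufin fluorescence marking membrane damage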).
Settings: not given
In outline:
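hNPC spheres (0.3 mm), PDL/laminin, DMEM/F12 3:1 + 1% N2; cpd from d0, 7 concs + SC, DMSO max 0.1%; half-medium refresh d3. Readout: supernatant LDH via resorufin fluorescence (RFU), 72 h; gain-of-signal fit.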
On to `CCCCC(CC)COC(=O)COc1ccc(Cl)cc1C` (stereo not given), for which the call was inactive.

Consider `CC(C)Cc1ccc(C(C)C(=O)O)cc1` (stereo not given), for which the compound was called inactive.

For the compound `c1ccc2scnc2c1`, the compound was classed as inactive.

System in another assay: not listed separately
The assay can be described thus: IUF_NPC2-5_cytotoxicity_120hr: Cytotoxicity Assessment at 120 hours in the Leibniz Research Institute for Environmental Medicine (IUF) Neural Progenitor Cell Migration and Differentiation Assay (NPC2-5) (AID 2284307; active means hit-call score of the fitted dose curve at least 0.9, where 1 is the maximum).
Settings: not given
In outline:
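Human fetal neural progenitor spheres (0.3 mm, GW 16-19 cortex) were plated on poly-D-lysine/laminin in N2 differentiation medium and exposed for 120 h, with half-medium refresh at day 3. LDH release into supernatant was read by resorufin fluorescence.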
As for `CCCCC(CC)COC(=O)COc1ccc(Cl)cc1C` (stereo not given), the compound was called inactive.

In the case of `N[C@@H](CCC(=O)O)C(=O)O`, the outcome was inactive.

Regarding `CC(C)Cc1ccc(C(C)C(=O)O)cc1` (stereo not given), the compound was classed as inactive.

On to `c1ccc2scnc2c1`, for which the call was inactive.

System in a further assay: not listed separately
The assay can be described thus: IUF_NPC2-5_cell_number_120hr: Cell Number Assessment at 120 hours in the Leibniz Research Institute for Environmental Medicine (IUF) Neural Progenitor Cell Migration and Differentiation Assay (NPC2-5) (AID 2284308).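 Further: count of Hoechst-stained nuclei in migration zone around plated human neural progenitor spheres.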
Settings: not given
In short, it runs like this: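 Primary human fetal neural progenitor spheres (GW 16-19, 0.3 mm) plated on poly-D-lysine/laminin in N2 differentiation medium, exposed from day 0 for 120 h with half-medium refresh at day 3; Hoechst-positive nuclei counted in migration area versus DMSO control.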
`CCCCC(CC)COC(=O)COc1ccc(Cl)cc1C` (stereo not given): the compound was called inactive.

Regarding `N[C@@H](CCC(=O)O)C(=O)O`, the outcome was inactive.

Consider `CC(C)Cc1ccc(C(C)C(=O)O)cc1` (stereo not given), for which the compound was called inactive.

Take `c1ccc2scnc2c1`: the compound was called inactive.

System in a further assay: not listed separately
The assay can be described thus: IUF_NPC2-5_viability_120hr: Viability Assessment at 120 hours in the Leibniz Research Institute for Environmental Medicine (IUF) Neural Progenitor Cell Migration and Differentiation Assay (NPC2-5) (AID 2284312).
Settings: not given
In outline:
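Human fetal neural progenitor spheres (0.3 mm) plated on poly-D-lysine/laminin in N2 differentiation medium, exposed 120 h with half-medium refresh at day 3. Viability by alamar blue resazurin fluorescence; 7 concentrations, DMSO max 0.1%.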
Turning to `CCCCC(CC)COC(=O)COc1ccc(Cl)cc1C` (stereo not given), the outcome was inactive.

In the case of `N[C@@H](CCC(=O)O)C(=O)O`, the call was inactive.

Regarding `CC(C)Cc1ccc(C(C)C(=O)O)cc1` (stereo not given), the call was inactive.

For `c1ccc2scnc2c1`, the call was inactive.

The test system of a further assay is IYD (gene 389434). The assay can be described thus: CCTE_GLTED_hIYD: CCTE's human Iodotyrosine Deiodinase (xIYD) Inhibition Assay, Great Lakes Toxicology and Ecology Division (GLTED) Lab (AID 2284317; active means hit-call score of the fitted dose curve at least 0.9, where 1 is the maximum;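 further: cell-free human IYD enzyme made in baculovirus insect cells; iodide freed from monoiodotyrosine measured by cerium arsenite color change at 420 nm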).
Settings: not given
In outline:
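Iodide liberated from monoiodotyrosine by baculovirus-expressed human IYD over 3 h was determined colorimetrically (Sandell-Kolthoff, 420 nm) after Dowex separation; inhibition is loss of signal versus DMSO.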
In the case of `O=C1OC2(c3ccc(O)cc3Oc3cc(O)ccc32)c2ccccc21`, the call was inactive.

In the case of `CCCCCCCCCCCCOCCOS(=O)(=O)O`, the AC50 is 76.7 µM (active).

In the case of `CCCCCCCCCCCCN1CCOCC1`, the AC50 was 51 µM (active).

Turning to `CCCCCCCCOC(=O)c1ccc(O)cc1`, the AC50 was 39.6 µM (active).

In the case of `CC/C(=C(\c1ccccc1)c1ccc(OCCN(C)C)cc1)c1ccccc1`, the AC50 was 55.8 µM (active) and 31.5 µM (active).

System in another assay: not listed separately
The assay can be described thus: CCTE_Mundy_HCI_iCellGluta_NOG_NeuriteLength: CCTE's Neurite Outgrowth Assay in iCellGluta cells for Neurite Length, Mundy Lab (AID 2284318; active means hit-call score of the fitted dose curve at least 0.9, where 1 is the maximum).
Settings: not given
In outline:
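Automated high-content imaging of betaIII-tubulin (Alexa Fluor-488) and Hoechst-stained cells gave neurite length, normalized to the DMSO baseline.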
As for `N#CCCNCCC#N`, the compound was called inactive.

`CCCCC(CC)COC(=O)COc1ccc(Cl)cc1C` (stereo not given): the AC50 is 33.4 µM (active).

For the compound `N[C@@H](CCC(=O)O)C(=O)O`, the call was inactive.

Take `CC(C)Cc1ccc(C(C)C(=O)O)cc1` (stereo not given): the AC50 is 15 µM (active).

For `c1ccc2scnc2c1`, the outcome was inactive.

System in a further assay: not listed separately
The assay can be described thus: CCTE_Deisenroth_5AR_NBTE_donor: CCTE's 5alpha-reductase NanoBRET Target Engagement Assay […], Deisenroth Lab (AID 2284319). As to conditions: actives raise or lower the signal. In short, it runs like this:
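HEK293T cells were reverse transfected with an SRD5A2-NanoLuc vector for 20 h, exposed to test chemical (8 points, 10 nM - 29.9 uM) for 3 h, then testosterone tracer for 2 h more. Donor luminescence (460 nm) was read; bidirectional fit versus DMSO.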
In general terms: BRET reads energy transfer from a luciferase to a nearby fluorophore.
`O=S(=O)(O)c1cc(S(=O)(=O)O)c2c(N=Nc3ccccc3)c(O)ccc2c1`: the compound was classed as inactive.

Turning to `O=C(c1ccc(OCCN2CCCCC2)cc1)c1c(-c2ccc(O)cc2)sc2cc(O)ccc12`, the concentration at half-maximal activity (AC50) is 50 µM (active).

Turning to `O=C1OC2(c3ccc(O)cc3Oc3cc(O)ccc32)c2ccccc21`, the AC50 was 3.88 µM (active).

Turning to `CCCCCCCCCCCCOCCOS(=O)(=O)O`, the AC50 was 79 µM (active).

Take `CCCCCCCCCCCCN1CCOCC1`: the outcome was inactive.

As to `CC(=O)C1=C(C)[C@@H]2C[C@@]3(C1)[C@H](C)CC[C@H]3C2(C)C`, the call was inactive.

For the compound `CCCO[Si](OCCC)(OCCC)OCCC`, the compound was called inactive.

`CC/C(=C(\c1ccccc1)c1ccc(OCCN(C)C)cc1)c1ccccc1`: the AC50 was 67.4 µM (active).

For a further assay, the system named is TTR (gene 7276). The assay can be described thus: CCTE_GLTED_hTTR_0.5uM: CCTE's human Transthyretin (hTTR) Inhibition Assay, with 0.5uM TTR, Great Lakes Toxicology and Ecology Division (GLTED) Lab (AID 2284320).
Settings: not given
In short, it runs like this:
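Probe (ANSA) displacement from 0.5 uM human transthyretin was followed by fluorescence (ex 380, em 475) after a 2 h incubation with chemical. Activity was scored as signal loss and fitted positively relative to DMSO.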
As for `O=C(O)C(F)(F)OC(F)(F)C(F)(F)OC(F)(F)C(F)(F)C(F)(F)C(F)(F)F`, the AC50 is 0.712 µM (active).

On to `O=C(O)C(F)(F)C(F)(F)C(F)(F)C(F)(F)C(F)(F)C(F)(F)C(F)(F)C(F)F`, for which the AC50 was 0.53 µM (active).

Consider `O=S(=O)(O)C(F)(F)C(F)(F)OC(F)(F)C(F)(F)F`, for which the AC50 is 2.14 µM (active).

System in the next assay: not listed separately
The assay can be described thus: CCTE_Deisenroth_5AR_NBTE_acceptor: CCTE's 5alpha-reductase NanoBRET Target Engagement Assay - Autofluorescence Screen, Deisenroth Lab (AID 2284321).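 Further: compound fluorescence in the acceptor channel under 460 nm excitation flags autofluorescence artifacts.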 The conditions noted are these: actives raise or lower the signal. In outline: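 HEK293T cell-based NanoBRET assay read 5 h after dosing; this acceptor channel serves as an autofluorescence artifact screen. Chemicals at nominal 100 uM were scanned in three independent runs (n=3), excitation 460 nm. Fitting was bidirectional versus DMSO baseline.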
As for `O=S(=O)(O)c1cc(S(=O)(=O)O)c2c(N=Nc3ccccc3)c(O)ccc2c1`, the outcome was inactive.

On to `O=C(c1ccc(OCCN2CCCCC2)cc1)c1c(-c2ccc(O)cc2)sc2cc(O)ccc12`, for which the concentration at half-maximal activity (AC50) is 50 µM (active).

`O=C1OC2(c3ccc(O)cc3Oc3cc(O)ccc32)c2ccccc21`: the result was inactive.

In the case of `CCCCCCCCCCCCOCCOS(=O)(=O)O`, the AC50 was 78.4 µM (active).

Consider `CCCCCCCCCCCCN1CCOCC1`, for which the result was inactive.

In the case of `CC(=O)C1=C(C)[C@@H]2C[C@@]3(C1)[C@H](C)CC[C@H]3C2(C)C`, the result was inactive.

With `CCCO[Si](OCCC)(OCCC)OCCC`, the call was inactive.

On to `CC/C(=C(\c1ccccc1)c1ccc(OCCN(C)C)cc1)c1ccccc1`, for which the AC50 is 64 µM (active).

Another assay concerns SRD5A2 (gene 6716). The assay can be described thus: CCTE_Deisenroth_5AR_NBTE_ratio: CCTE's 5alpha-reductase NanoBRET Target Engagement Assay - Ratio, Deisenroth Lab (AID 2284322). As to conditions: actives raise or lower the signal. In short, it runs like this:
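SRD5A2-NanoLuc HEK293T; cmpd 10 nM-29.9 uM, 3 h preinc + testosterone tracer 2 h; NanoBRET ratio 650/460; bidirectional fit vs DMSO.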
With `O=S(=O)(O)c1cc(S(=O)(=O)O)c2c(N=Nc3ccccc3)c(O)ccc2c1`, the AC50 is 10.9 µM (active).

For the compound `O=C(c1ccc(OCCN2CCCCC2)cc1)c1c(-c2ccc(O)cc2)sc2cc(O)ccc12`, the AC50 was 19.1 µM (active).

In the case of `O=C1OC2(c3ccc(O)cc3Oc3cc(O)ccc32)c2ccccc21`, the AC50 was 10.3 µM (active).

Consider `CCCCCCCCCCCCOCCOS(=O)(=O)O`, for which the AC50 was 79.1 µM (active).

Take `CCCCCCCCCCCCN1CCOCC1`: the outcome was inactive.

In the case of `CC(=O)C1=C(C)[C@@H]2C[C@@]3(C1)[C@H](C)CC[C@H]3C2(C)C`, the result was inactive.

As for `CCCO[Si](OCCC)(OCCC)OCCC`, the result was inactive.

`CC/C(=C(\c1ccccc1)c1ccc(OCCN(C)C)cc1)c1ccccc1`: the AC50 is 76.6 µM (active).
